Compounds with a hit are over-represented: about 2.4% of the library has one in this group of screens.
LT uptake inh: blocks cellular internalization of anthrax lethal toxin. Cells, anthrax lethal toxin internalization, FRET ratio (460/530). Potency, µM (highest dose often 40 µM), hits mostly inhibitors. 70,000 tested, 0.67% active; further: nearly all actives have a fitted effect of over 50% in size
AmpC inh det: AmpC beta-lactamase inhibition, detergent assay; Potency, µM (doses to about 28.7 µM); 71,000 tested, 0.09% active; P00811; purified AmpC, nitrocefin hydrolysis with detergent; active means well fitted curve in the direction sought with a large enough effect; inconclusive means small, poorly fitted or top-dose-only effect
Target sequence (P00811 whole entry, looked up): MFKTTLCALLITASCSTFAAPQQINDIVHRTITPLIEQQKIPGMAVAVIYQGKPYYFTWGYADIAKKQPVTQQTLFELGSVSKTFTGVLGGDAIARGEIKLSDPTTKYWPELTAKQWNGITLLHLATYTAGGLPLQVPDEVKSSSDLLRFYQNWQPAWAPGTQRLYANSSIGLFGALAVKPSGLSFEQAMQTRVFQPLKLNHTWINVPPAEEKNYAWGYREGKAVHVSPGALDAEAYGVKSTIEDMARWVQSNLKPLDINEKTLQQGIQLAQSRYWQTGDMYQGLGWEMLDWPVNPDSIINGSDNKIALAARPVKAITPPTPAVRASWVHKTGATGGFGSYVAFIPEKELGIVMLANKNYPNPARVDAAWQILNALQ
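E. coli AmpC (5.3 nM) in 20 mM phosphate pH 7.0 with 0.01% Triton X-100, preincubated 15 min RT with compound; nitrocefin (2 uL of 800 uM stock) hydrolysis followed by 480 nm absorbance every 20 s over 4 min.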
AmpC inh no det: inhibitors of E. coli AmpC beta-lactamase without detergent; P00811; AmpC nitrocefin hydrolysis, absorbance 480 nm, no detergent; Potency, µM (highest dose often 28.7 µM); 71,000 tested, 1.8% active
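AmpC in 20 mM phosphate buffer pH 7.0 was preincubated 15 min at room temperature with compounds. Nitrocefin (800 uM stock) was then added and hydrolysis followed at 480 nm every 20 s for 4 min.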
Prx2 Sm inh: blocks S. mansoni peroxiredoxin 2 enzymatic activity; 65,000 tested, 0.07% active; S. mansoni Prx2 activity coupled to TGR/GSH (TGR is thioredoxin glutathione reductase), NADPH fluorescence loss, qHTS; AID 448; Potency, µM
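qHTS, coupled TGR/Prx2 format; 15 min compound preincubation at RT; reaction started with H2O2 (2.5 mM aliquot); kinetic NADPH fluorescence decrease, ex 365/em 450 nm.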
A number is an active result; [ ] = remark or other dose. Unless noted, the call rests on the fitted dose curve.

What do the screens show for `O=C(c1ccc(N2CCCCS2(=O)=O)cc1)N1CCN(c2ccc(N3CCOCC3)nn2)CC1`?
LT uptake inh: inactive; AmpC inh det: inactive; AmpC inh no det: 3.98µM[single pt active]; Prx2 Sm inh: inactive

Results for Cc1nnc2ccc(N3CCN(c4ccccn4)CC3)nn12 ?
LT uptake inh: inactive; AmpC inh det: inactive; AmpC inh no det: 4µM[single pt active]; Prx2 Sm inh: inactive

Results for O=C(NCCC1=CCCCC1)C1CCN(S(=O)(=O)c2cccs2)CC1 ?
LT uptake inh: inactive; AmpC inh det: inactive; AmpC inh no det: inactive; Prx2 Sm inh: inactive

What do the screens show for `CCc1cc(=O)oc2cc(C)cc(O)c12`?
LT uptake inh: inactive; AmpC inh det: inactive; AmpC inh no det: 4µM[single pt active]; Prx2 Sm inh: inactive

How did CC1CCN(S(=O)(=O)c2ccc3c(c2)oc(=O)n3CC(=O)N2c3ccccc3CC2C)CC1 (stereo unspecified) do in these assays?
LT uptake inh: inconclusive; AmpC inh det: inactive; AmpC inh no det: inactive; Prx2 Sm inh: inactive

How did COc1cccc(C2=NOC(C(=O)N3CCN(C(=O)c4ccco4)CC3)C2)c1 (stereo unspecified) do in these assays?
LT uptake inh: inactive; AmpC inh det: inactive; AmpC inh no det: 2.51µM[single pt active]; Prx2 Sm inh: inactive

How did O=C(Cn1c(=O)oc2cc(S(=O)(=O)N3CCCC3)ccc21)NC1CCCc2ccccc21 (stereo unspecified) do in these assays?
LT uptake inh: inconclusive; AmpC inh det: inactive; AmpC inh no det: 2µM; Prx2 Sm inh: inactive

Results for c1ccc(B2OC[C@@H]3OB(c4ccccc4)O[C@H]([C@@H]4COB(c5ccccc5)O4)[C@@H]3O2)cc1 ?
LT uptake inh: inactive[8 µM]; AmpC inh det: 1.58µM; AmpC inh no det: inactive[5.75 µM]; Prx2 Sm inh: inactive

How did COCc1cc(C)nc(N2CCOCC2)c1C#N do in these assays?
LT uptake inh: inactive; AmpC inh det: inactive; AmpC inh no det: 3.98µM[single pt active]

How did COC(=O)c1ccc(C(NC(=O)OCc2ccccc2)/C(F)=C/[C@@H](C)C(=O)NC2CCCCC2)cc1 (stereo partly specified) do in these assays?
LT uptake inh: inactive; AmpC inh det: inactive; AmpC inh no det: inactive

How did CC(=O)N[C@@H](c1ccccc1)[C@]1(C)C[C@H]1[C@@H](C)C(=O)Nc1ccc2ccccc2c1 do in these assays?
LT uptake inh: inactive; AmpC inh det: inactive; AmpC inh no det: inactive; Prx2 Sm inh: inactive

How did O=S(=O)(c1ccccc1)N1CCC2(CCCN(c3ccccc3)C2)CC1 do in these assays?
LT uptake inh: inconclusive; AmpC inh det: inactive; AmpC inh no det: inactive; Prx2 Sm inh: inactive

Results for Oc1ccccc1C(Sc1nc2ccccc2s1)Sc1nc2ccccc2s1 ?
LT uptake inh: inactive[8 µM]; AmpC inh det: inactive[5.75 µM]; AmpC inh no det: inactive[5.75 µM]; Prx2 Sm inh: inactive

How did Cc1cc(-c2cc(C)c(O)c(C(C)(C)C)c2)cc(C(C)(C)C)c1O do in these assays?
LT uptake inh: 2.51µM; AmpC inh det: inactive[5.75 µM]; AmpC inh no det: inactive[5.75 µM]; Prx2 Sm inh: inactive

Results for NC(=O)c1ccsc1NC(=O)c1nc(-c2ccccc2)n(-c2ccccc2)n1 ?
LT uptake inh: 10µM; AmpC inh det: inactive; AmpC inh no det: inactive; Prx2 Sm inh: inconclusive

Results for COC(OC)[C@@H](C)[C@H](OC)[C@@H](C)[C@H](OC)c1ccccc1 ?
LT uptake inh: inactive[8 µM]

What do the screens show for `COc1ccc(C)cc1NC(=O)c1nnn(Cc2cc(C)ccc2C)c1N`?
LT uptake inh: inactive; AmpC inh det: inactive; AmpC inh no det: 4µM[single pt active]

What do the screens show for `CC(C)(C)OC(=O)N[C@@H](Cc1ccccc1)c1nnc(S(=O)(=O)Cc2cccc(F)c2)o1`?
LT uptake inh: 10µM; AmpC inh det: 5µM; AmpC inh no det: 4µM; Prx2 Sm inh: inactive

How did CCN1CCN(Cc2ccc(NC(=O)Nc3ccccc3)cc2)CC1 do in these assays?
LT uptake inh: inconclusive; AmpC inh det: inactive; AmpC inh no det: inactive; Prx2 Sm inh: inactive

How did COc1ccc(Cn2c(C)nc3c(c2=O)c2nc4ccccc4nc2n3Cc2ccco2)cc1 do in these assays?
LT uptake inh: inconclusive; AmpC inh det: inactive; AmpC inh no det: inactive; Prx2 Sm inh: inactive

Results for CC(=O)c1ccc(OCC(O)CN2CCN(Cc3ccccc3)CC2)cc1 (stereo unspecified) ?
LT uptake inh: inactive; AmpC inh det: inactive; AmpC inh no det: 3.98µM[single pt active]; Prx2 Sm inh: inactive

What do the screens show for `CCN(CC)c1ccc(NC(=O)CSc2nc3ccccc3c(=O)[nH]2)cc1`?
LT uptake inh: inactive; AmpC inh det: inactive; AmpC inh no det: 10µM[single pt active]; Prx2 Sm inh: inactive

Results for O=C(Nc1ccc2c(c1)OCO2)C1CCN(S(=O)(=O)c2cccs2)CC1 ?
LT uptake inh: inactive; AmpC inh det: inactive; AmpC inh no det: inconclusive; Prx2 Sm inh: inactive

Results for COc1ccc(NC(=O)CC2Oc3ccc(C)cc3NC2=O)cc1 (stereo unspecified) ?
LT uptake inh: inactive; AmpC inh det: inactive; AmpC inh no det: 3.98µM[single pt active]; Prx2 Sm inh: inactive

Results for O=C(Cn1c(=O)sc2ccccc21)Nc1ccc(S(=O)(=O)N2CCCCC2)cc1 ?
LT uptake inh: inactive; AmpC inh det: inactive; AmpC inh no det: 6.31µM; Prx2 Sm inh: inactive

How did OCC1OC(/C=C\c2ccccc2)C=CC1Oc1ccc2c(c1)OCO2 (stereo unspecified) do in these assays?
LT uptake inh: inactive[8 µM]

What do the screens show for `CC(=O)Nc1ccc(S(=O)(=O)Nc2cccc(-c3nc4cc(C)ccc4o3)c2)cc1`?
LT uptake inh: 12.6µM; AmpC inh det: inactive; AmpC inh no det: inactive; Prx2 Sm inh: inactive

How did Nc1nc(N)nc(CCCCc2nc(N)nc(N)n2)n1 do in these assays?
LT uptake inh: inactive[8 µM]; AmpC inh det: inactive[5.75 µM]; AmpC inh no det: inactive[5.75 µM]; Prx2 Sm inh: inactive

Results for CC1(C)S[C@@H]2[C@H](NC(=O)[C@@H](NC(=O)N3CCNC3=O)c3ccccc3)C(=O)N2[C@H]1C(=O)O ?
LT uptake inh: inactive[3.58 µM]; AmpC inh det: 7.9µM; AmpC inh no det: 5µM; Prx2 Sm inh: inactive

What do the screens show for `COc1ccc([C@@H]2CC(=O)c3c(O)cc(O[C@@H]4O[C@@H](CO[C@@H]5O[C@@H](C)[C@@H](O)[C@@H](O)[C@H]5O)[C@@H](O)[C@@H](O)[C@H]4O)cc3O2)cc1O`?
LT uptake inh: inconclusive; AmpC inh det: inactive; AmpC inh no det: inactive; Prx2 Sm inh: inactive

How did Cc1ccc2oc(=O)c3cc(C(=O)N4CCN(c5ncccn5)CC4)sc3c2c1 do in these assays?
LT uptake inh: inactive; AmpC inh det: inactive; AmpC inh no det: 3.98µM[single pt active]; Prx2 Sm inh: inactive

How did CC(C)N(Cc1nc(-c2ccccc2)no1)C(=O)CSc1ccccc1 do in these assays?
LT uptake inh: inactive; AmpC inh det: inactive; AmpC inh no det: inactive; Prx2 Sm inh: inactive

What do the screens show for `Cc1nnc2ccc(N3CCC(C(N)=O)(N4CCCCC4)CC3)nn12`?
LT uptake inh: inactive; AmpC inh det: inactive; AmpC inh no det: 4µM[single pt active]; Prx2 Sm inh: inactive

How did O=C(Cn1c(=O)oc2cc(S(=O)(=O)N3CCCC3)ccc21)Nc1ccc(C(F)(F)F)cc1 do in these assays?
LT uptake inh: inactive; AmpC inh det: inactive; AmpC inh no det: 10µM[single pt active]; Prx2 Sm inh: inactive

Results for CC(=O)[C@@]1(O)CC[C@@H]2[C@@H]3CCC4=CC(=O)CC[C@@]4(C)[C@H]3CC[C@]21C ?
LT uptake inh: inactive; AmpC inh det: inactive; AmpC inh no det: inactive; Prx2 Sm inh: inactive
